# Data as given in PubChem BioAssay (NCATS).
# Where “and” joins values, the source holds several entries; their conditions need not be identical. Equal values may be shown once. Records with an inconclusive call do not appear. Entries that show only a call come without a potency. Calls of active or inactive are those of the source. Unless noted, calls follow the shape of the dose curve; as a rule, active = well fitted curve in the direction sought with a large enough effect; inconclusive = small, poorly fitted or top-dose-only effect, or another doubt; inactive = no such curve, though single readings can be large; an effect the other way counts as inactive or inconclusive.
# What was measured:
# [1] = target: Cytochrome P450 3A4 (Homo sapiens) (UniProt P08684); test: qHTS Assay for Inhibitors and Substrates of Cytochrome P450 3A4 (AID 884); also: nearly all actives have a fitted effect of over 50% in size; also: potency is read from the fitted curve at half-maximal effect
# Chain of Cytochrome P450 3A4 (Homo sapiens) (P08684 whole entry, looked up): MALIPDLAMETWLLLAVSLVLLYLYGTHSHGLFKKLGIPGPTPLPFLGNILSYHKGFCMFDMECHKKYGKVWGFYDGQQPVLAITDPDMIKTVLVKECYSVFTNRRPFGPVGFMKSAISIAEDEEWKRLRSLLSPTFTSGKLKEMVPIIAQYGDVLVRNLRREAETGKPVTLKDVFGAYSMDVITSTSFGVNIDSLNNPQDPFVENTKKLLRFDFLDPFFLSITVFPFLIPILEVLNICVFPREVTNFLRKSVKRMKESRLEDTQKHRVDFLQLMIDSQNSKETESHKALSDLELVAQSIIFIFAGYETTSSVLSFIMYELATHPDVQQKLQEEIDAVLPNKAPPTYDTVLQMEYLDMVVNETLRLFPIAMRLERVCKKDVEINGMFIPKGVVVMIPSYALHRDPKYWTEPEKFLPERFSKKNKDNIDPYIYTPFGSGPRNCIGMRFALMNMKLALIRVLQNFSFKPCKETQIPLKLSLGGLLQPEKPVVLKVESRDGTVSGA
# Method in brief: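 20 nM human CYP3A4 with 25 uM Luciferin-PPXE (at KM) in 200 mM KPO4, preincubated 10 min with compound; NADPH regeneration started a 60 min RT reaction. Luciferin detected by luminescence, normalized to 57 uM ketoconazole as full inhibition.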
# [2] = Confirmation and Secondary Assay for Modulators of Hemoglobin Beta Chain Splicing at IVS2 654 locus (AID 910);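 also: HeLa cells stably carrying EGFP split by mutant beta-globin IVS2-654 intron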
# Method in brief: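 HeLa cells stably expressing EGFP interrupted by β-globin IVS2-654 intron, seeded overnight in Opti-MEM/2% FCS, then treated 2 days at 37 °C. Restored splicing read as total peak GFP intensity per well by laser scanning cytometry (488 nm excitation, 500–520 nm emission); 500 nM antisense PNA as control.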
# [3] = qHTS Assay for Lipid Storage Modulators (AID 1519; calls by dose curve); conditions: Drosophila S3 cells, BODIPY lipid droplet/cell ratio, laser cytometry, cells loaded with oleic acid; for activity change, negative = inhibition: at 57.5 µM (top of the series)
# Method in brief: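 Cells seeded at 5,000 per well were treated with compounds over a concentration series and loaded with oleic acid (400 uM, as added). Lipid droplet fluorescence (488 nm excitation, 500-530 nm channel) was read by laser-scanning cytometry and normalized to 20 uM Triacsin C.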
# [4] = target: Ubiquitin carboxyl-terminal hydrolase 1 (Homo sapiens) (UniProt O94782); test: Inhibitors of USP1/UAF1: Pilot qHTS (AID 504865);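 also: rhodamine fluorescence freed from ubiquitin-rhodamine substrate followed over time; top concentration of the series differs between compounds; nearly all actives have a fitted effect of over 35% in size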
# Chain of Ubiquitin carboxyl-terminal hydrolase 1 (Homo sapiens) (O94782 whole entry, looked up): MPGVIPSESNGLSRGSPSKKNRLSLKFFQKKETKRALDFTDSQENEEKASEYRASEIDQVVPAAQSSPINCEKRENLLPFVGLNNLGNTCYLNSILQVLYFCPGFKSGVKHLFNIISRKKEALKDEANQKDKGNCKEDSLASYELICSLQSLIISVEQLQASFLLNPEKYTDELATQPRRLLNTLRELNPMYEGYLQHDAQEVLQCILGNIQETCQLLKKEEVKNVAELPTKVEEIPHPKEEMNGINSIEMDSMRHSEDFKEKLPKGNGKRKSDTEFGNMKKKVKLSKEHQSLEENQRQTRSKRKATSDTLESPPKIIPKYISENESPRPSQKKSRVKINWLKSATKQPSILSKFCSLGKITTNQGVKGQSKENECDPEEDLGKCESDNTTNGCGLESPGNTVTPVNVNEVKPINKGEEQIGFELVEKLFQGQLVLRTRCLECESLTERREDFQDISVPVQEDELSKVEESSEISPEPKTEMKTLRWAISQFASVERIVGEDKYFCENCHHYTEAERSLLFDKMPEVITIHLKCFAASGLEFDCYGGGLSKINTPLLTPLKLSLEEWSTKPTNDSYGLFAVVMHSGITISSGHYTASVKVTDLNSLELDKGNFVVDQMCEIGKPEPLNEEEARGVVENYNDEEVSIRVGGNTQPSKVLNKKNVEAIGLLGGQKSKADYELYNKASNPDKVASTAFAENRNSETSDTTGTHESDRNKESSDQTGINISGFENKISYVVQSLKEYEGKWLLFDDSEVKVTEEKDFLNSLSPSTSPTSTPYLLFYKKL
# Method in brief: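 Enzyme-free wells gave the negative control, while test wells held 1nM USP1/UAF1 preincubated with compound for 15 min at room temperature. Ub-Rho at 150nM final started the reaction, and fluorescence at 480/540 nm was recorded kinetically.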
# [5] = Confirmation and Secondary Assay for Modulators of Hemoglobin Beta Chain Splicing at IVS2 705 locus (AID 930);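 also: HeLa cells stably expressing the EGFP-705 splicing reporter; GFP fluorescence per well restored by corrected splicing of the IVS2-705 intron in EGFP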
# Method in brief: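 HeLa EGFP-705 reporter; 500 cells/well, o/n 37C 5% CO2; cpd 2 d; 488 ex/500-520 em laser scan; total peak GFP intensity/well. Ref: 500 nM […] antisense PNA.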
# [6] = target: Cytochrome P450 3A4 (Homo sapiens) (UniProt P08684); test: qHTS Assay for Activators of Cytochrome P450 3A4 (AID 885); also: nearly all actives have a fitted effect of over 65% in size
# Method in brief: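 Quantitative HTS format: compounds preincubated with 20nM human CYP3A4 and Luciferin-PPXE substrate at KM, reaction started by NADPH regeneration, stopped after 60 min, luciferase luminescence read 20 min later.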
# [7] = measured here: cell count channel max response
# [8] = measured here: lipid channel max response
Compound,Potency [1],Potency [2],"activity change, negative = inhibition [3]","max response [3, 7]","max response [3, 8]",Potency [4],Potency [5],Potency [6]
C[C@@]12CC(c3ccoc3)OC(=O)C1CC[C@@]1(C)C2C2C=C[C@@]1(O)C(=O)O2 (some centres not stated),inactive,inactive,2.16% (inactive),24.2%,26.2%,inactive,–,–
C=C1C2CCC3[C@@](CC[C@@H]4C(C(=O)O)CC(OC5OC(CO)C(OS(=O)(=O)O)C(OS(=O)(=O)O)C5OC(=O)CC(C)C)C[C@]34C)(C2)C1O (some centres not stated),inactive,inactive,1.97% (inactive),-12%,-7.92%,inactive,inactive,–
O=C(CC[N+](=O)[O-])OCC1OC(O)C(OC(=O)CC[N+](=O)[O-])[C@@H](OC(=O)CC[N+](=O)[O-])C1OC(=O)CC[N+](=O)[O-] (some centres not stated),inactive,inactive,3.27% (inactive),13%,17.5%,inactive,inactive,–
O=C(O)CCC1NCC2CC1CN1CCCCC21 (configuration not stated),inactive,–,2.61% (inactive),3.62%,5.45%,inactive,inactive,–
CC1CC2CC(=O)C3CCCN4CCCC2[C@]34C1 (some centres not stated),inactive,inactive,3.72% (inactive),9.37%,11.3%,inactive,–,–
CC(=O)OC1C(=O)[C@]2(C)C(O)CC3OC[C@]3(OC(C)=O)C2[C@@H](OC(=O)c2ccccc2)[C@]2(O)CC(O)C(C)=C1C2(C)C (some centres not stated),inactive,inactive,0.522% (inactive),3.27%,6.64%,inactive,inactive,–
CCN1C[C@@]2(OC(=O)c3ccccc3NC(C)=O)CCC(OC)[C@@]34C5CC6C(OC)C[C@@](O)(C(CC23)[C@@H]14)C5(O)C6OC (some centres not stated),inactive,inactive,4.73% (inactive),10.9%,17%,inactive,inactive,–
COc1cc(C2c3cc4c(c(O)c3CC3COC(=O)C32)OCO4)cc(OC)c1OC (configuration not stated),1 µM (active),inactive,3.6% (inactive),11.9%,14.5%,inactive,inactive,inactive
COc1cc(C2c3cc4c(cc3C(O)C3COC(=O)C23)OCO4)cc(OC)c1O (configuration not stated),6.31 µM (active),–,7.14% (inactive),-1.69%,6.73%,inactive,inactive,inactive
OCC1CCCN2CCCCC12 (configuration not stated),inactive,inactive,1.09% (inactive),-1.96%,1.94%,inactive,inactive,–
CC(C)(C#N)O[C@H]1OC(CO)C(O)C(O)C1O (some centres not stated),inactive,inactive,4.98% (inactive),13.6%,22.9%,inactive,inactive,–
COc1cc2c3cc1Oc1c(OC)c(OC)cc4c1C(Cc1cccc(c1)Oc1ccc(c(O)c1)CC3N(C)CC2)N(C)CC4 (configuration not stated),inactive,inactive,6.04% (inactive),15.8%,22.7%,inactive,inactive,–
COc1ccc(/C=C/c2cc(O)cc(O)c2)cc1,inactive,inactive,4.7% (inactive),1.7%,6.07%,inactive,inactive,–
CC1CC[C@]2(NC1)OC1CC3C4CC=C5CC(O)CC[C@@]5(C)C4CC[C@]3(C)C1C2C (some centres not stated),inactive,inactive,2.46% (inactive),14.9%,22.2%,inactive,–,–
CC(N)[C@@H](O)c1ccccc1 (some centres not stated),inactive,inactive,6.04% (inactive),11.6%,28.2%,inactive,inactive,–
CC(=O)OC1CC(OC(C)=O)[C@]2(C)C(CC(OC(C)=O)[C@]3(C)C2CC[C@@]2(C)C(c4ccoc4)C[C@H]4O[C@]432)C1(C)C (some centres not stated),inactive,inactive,6.91% (inactive),9.38%,19.4%,inactive,inactive,–
CNC(Cc1c[nH]c2ccccc12)C(=O)O (configuration not stated),inactive,inactive,4.43% (inactive),11.7%,20.5%,inactive,–,–
C[C@@]12CCC(=O)C[C@@H]1CC[C@@H]1[C@@H]2CC[C@]2(C)C(=O)CC[C@@H]12,inactive,inactive,6.14% (inactive),2.79%,10.6%,inactive,inactive,–
CC(N)C(O)c1ccc(O)c(O)c1 (configuration not stated),inactive,inactive,9.23% (inactive) and 2.97% (inactive),10.7% and 5.9%,23.4% and 5.16%,inactive,–,–
FC(F)(F)c1cccc(N2CCNCC2)c1,inactive,inactive,4.68% (inactive),-7.45%,-3.82%,inactive,–,–
N#C/C(=C\c1cccc(O)c1)C(=O)O,inactive,inactive,5.07% (inactive),0.883%,7.48%,inactive,inactive,–
C/C=C(\C)C(=O)OC1CC(OC(C)=O)[C@@]2(C(=O)OC)COC3C2[C@@]12CO[C@](O)(C(=O)OC)C2[C@](C)(C12OC1(C)C1CC2OC2OC=C[C@]21O)C3O (some centres not stated),12.6 µM (active),–,-3.34% (inactive),-9.57%,-10.6%,inactive,inactive,inactive
C[C@@]12CCC3C(CC[C@@H]4CC(O)CC[C@@]34C)C1CCC2O (some centres not stated),inactive,inactive,5.33% (inactive),18.2%,26%,inactive,inactive,–
CCN1C[C@]2(COC)C(O)C[C@H](OC)[C@@]34C5C[C@]6(O)C(OC)C(O)[C@](OC(C)=O)(C5C6OC(=O)c5ccccc5)C(C(OC)C23)C14 (some centres not stated),inactive,inactive,4.84% (inactive),13.6%,24%,inactive,inactive,–
